Assay results reported in PubChem BioAssay.
Records with an inconclusive call do not appear. For some of these results: Potency and affinity values are given separately. The source made the active and inactive calls.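 How the source made its calls: active means luciferase signal above three times the same-plate solvent-only control wells; inactive means the rest.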

Tests used:
[1] = polyglutamine-triggered caspase-3 activation inhibitors, cell-based (AID 1583); conditions: polyglutamine-induced caspase-3 activation, cell assay; stronger effect = higher value;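 tested at 10 µM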
[2] = suppressors of polyQ aggregation in yeast, 75Q-TubU reporter (AID 1593); conditions: Yeast 75Q polyglutamine aggregation reporter
[3] = rescue of polyQ-huntingtin neuronal dysfunction in worms, whole organism, C. elegans mechanosensory neurons, N-terminal huntingtin (AID 1599); conditions: touch response, stronger effect = higher value
[4] = inhibitors of mitochondrial cytochrome c release, biochemical, purified mitochondria (AID 1603); conditions: stronger effect = lower value;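 further: mouse liver mitochondria challenged with calcium chloride; signal normalized to the plate average as 100%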
[5] = inhibitors of polyQ protein aggregation (AID 1604); conditions: polyglutamine-induced protein aggregation inhibition assay; stronger effect = higher value; tested at 2.5 µM
[6] = enhancers of glutamate uptake in motor neurons, MN-1 cell line (AID 1612); conditions: MN-1 motor neuron cells, stronger effect = higher value;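 further: tested at 1 µM final; 0% = mean of DMSO vehicle wells on each plate; positive means more glutamate uptake than control and negative means less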
[7] = reducers of polyQ inclusions in PC12 cells, cell-based, NGF-treated PC12, GFPQ80 (AID 1614); conditions: PC12 NGF-treated GFP-polyQ80 inclusion reduction;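 further: lower means fewer inclusions and 0 means no inclusions at all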
[8] = suppressors of polyglutamine aggregation in yeast, 75Q-TubH (AID 1616); conditions: S. cerevisiae 75Q-TubH polyglutamine aggregation suppression; stronger effect = higher value
[9] = protection against mutant huntingtin cytotoxicity, PC12 cells, LDH release (AID 1610); conditions: PC12 mutant huntingtin toxicity, final LDH at 4 uM, stronger effect = lower value
[10] = molecular target: Huntingtin (Homo sapiens) (UniProt P42858); test: inhibitors of mutant Htt aggregation in vitro, dose response, QA1 (AID 1584); conditions: in vitro mutant huntingtin aggregation assay; confirmation test; at 10 µM; stronger effect = lower value
[11] = molecular target: Mitogen-activated protein kinase 7 (Homo sapiens) (UniProt Q13164); test: ERK5 transactivation activators in reporter cells, primary screen, cell-based, HTS (AID 1508626); conditions: HeLa Gal4-ERK5 transactivation, 18 h, at 5 µM, stronger effect = higher value;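 further: luciferase driven by Gal4-ERK5 fusion binding five Gal4 sites before minimal TATA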
Chain of Mitogen-activated protein kinase 7 (Homo sapiens) (Q13164 whole entry, looked up, the tested form may be a part): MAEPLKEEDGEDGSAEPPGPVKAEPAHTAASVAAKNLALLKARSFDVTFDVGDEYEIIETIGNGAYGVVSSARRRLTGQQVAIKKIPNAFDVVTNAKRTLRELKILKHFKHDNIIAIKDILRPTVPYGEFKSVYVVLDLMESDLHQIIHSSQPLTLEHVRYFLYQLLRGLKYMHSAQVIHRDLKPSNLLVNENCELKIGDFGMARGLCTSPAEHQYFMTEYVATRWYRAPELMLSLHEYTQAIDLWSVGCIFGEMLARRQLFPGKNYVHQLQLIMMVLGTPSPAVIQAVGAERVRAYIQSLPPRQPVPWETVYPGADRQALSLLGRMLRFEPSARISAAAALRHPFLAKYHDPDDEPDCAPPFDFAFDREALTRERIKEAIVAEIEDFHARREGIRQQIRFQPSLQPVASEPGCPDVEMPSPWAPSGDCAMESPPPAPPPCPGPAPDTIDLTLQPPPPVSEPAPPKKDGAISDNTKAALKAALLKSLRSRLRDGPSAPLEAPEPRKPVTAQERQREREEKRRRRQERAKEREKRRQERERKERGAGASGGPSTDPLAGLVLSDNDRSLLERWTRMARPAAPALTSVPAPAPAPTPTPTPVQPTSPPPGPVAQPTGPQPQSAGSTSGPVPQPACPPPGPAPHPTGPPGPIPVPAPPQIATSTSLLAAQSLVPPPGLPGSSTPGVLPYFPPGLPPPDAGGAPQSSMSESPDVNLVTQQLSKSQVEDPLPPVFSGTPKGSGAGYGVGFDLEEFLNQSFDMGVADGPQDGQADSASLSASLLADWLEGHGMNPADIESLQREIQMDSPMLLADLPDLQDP

Chain of Huntingtin (Homo sapiens) (P42858 whole entry, looked up, the tested form may be a part): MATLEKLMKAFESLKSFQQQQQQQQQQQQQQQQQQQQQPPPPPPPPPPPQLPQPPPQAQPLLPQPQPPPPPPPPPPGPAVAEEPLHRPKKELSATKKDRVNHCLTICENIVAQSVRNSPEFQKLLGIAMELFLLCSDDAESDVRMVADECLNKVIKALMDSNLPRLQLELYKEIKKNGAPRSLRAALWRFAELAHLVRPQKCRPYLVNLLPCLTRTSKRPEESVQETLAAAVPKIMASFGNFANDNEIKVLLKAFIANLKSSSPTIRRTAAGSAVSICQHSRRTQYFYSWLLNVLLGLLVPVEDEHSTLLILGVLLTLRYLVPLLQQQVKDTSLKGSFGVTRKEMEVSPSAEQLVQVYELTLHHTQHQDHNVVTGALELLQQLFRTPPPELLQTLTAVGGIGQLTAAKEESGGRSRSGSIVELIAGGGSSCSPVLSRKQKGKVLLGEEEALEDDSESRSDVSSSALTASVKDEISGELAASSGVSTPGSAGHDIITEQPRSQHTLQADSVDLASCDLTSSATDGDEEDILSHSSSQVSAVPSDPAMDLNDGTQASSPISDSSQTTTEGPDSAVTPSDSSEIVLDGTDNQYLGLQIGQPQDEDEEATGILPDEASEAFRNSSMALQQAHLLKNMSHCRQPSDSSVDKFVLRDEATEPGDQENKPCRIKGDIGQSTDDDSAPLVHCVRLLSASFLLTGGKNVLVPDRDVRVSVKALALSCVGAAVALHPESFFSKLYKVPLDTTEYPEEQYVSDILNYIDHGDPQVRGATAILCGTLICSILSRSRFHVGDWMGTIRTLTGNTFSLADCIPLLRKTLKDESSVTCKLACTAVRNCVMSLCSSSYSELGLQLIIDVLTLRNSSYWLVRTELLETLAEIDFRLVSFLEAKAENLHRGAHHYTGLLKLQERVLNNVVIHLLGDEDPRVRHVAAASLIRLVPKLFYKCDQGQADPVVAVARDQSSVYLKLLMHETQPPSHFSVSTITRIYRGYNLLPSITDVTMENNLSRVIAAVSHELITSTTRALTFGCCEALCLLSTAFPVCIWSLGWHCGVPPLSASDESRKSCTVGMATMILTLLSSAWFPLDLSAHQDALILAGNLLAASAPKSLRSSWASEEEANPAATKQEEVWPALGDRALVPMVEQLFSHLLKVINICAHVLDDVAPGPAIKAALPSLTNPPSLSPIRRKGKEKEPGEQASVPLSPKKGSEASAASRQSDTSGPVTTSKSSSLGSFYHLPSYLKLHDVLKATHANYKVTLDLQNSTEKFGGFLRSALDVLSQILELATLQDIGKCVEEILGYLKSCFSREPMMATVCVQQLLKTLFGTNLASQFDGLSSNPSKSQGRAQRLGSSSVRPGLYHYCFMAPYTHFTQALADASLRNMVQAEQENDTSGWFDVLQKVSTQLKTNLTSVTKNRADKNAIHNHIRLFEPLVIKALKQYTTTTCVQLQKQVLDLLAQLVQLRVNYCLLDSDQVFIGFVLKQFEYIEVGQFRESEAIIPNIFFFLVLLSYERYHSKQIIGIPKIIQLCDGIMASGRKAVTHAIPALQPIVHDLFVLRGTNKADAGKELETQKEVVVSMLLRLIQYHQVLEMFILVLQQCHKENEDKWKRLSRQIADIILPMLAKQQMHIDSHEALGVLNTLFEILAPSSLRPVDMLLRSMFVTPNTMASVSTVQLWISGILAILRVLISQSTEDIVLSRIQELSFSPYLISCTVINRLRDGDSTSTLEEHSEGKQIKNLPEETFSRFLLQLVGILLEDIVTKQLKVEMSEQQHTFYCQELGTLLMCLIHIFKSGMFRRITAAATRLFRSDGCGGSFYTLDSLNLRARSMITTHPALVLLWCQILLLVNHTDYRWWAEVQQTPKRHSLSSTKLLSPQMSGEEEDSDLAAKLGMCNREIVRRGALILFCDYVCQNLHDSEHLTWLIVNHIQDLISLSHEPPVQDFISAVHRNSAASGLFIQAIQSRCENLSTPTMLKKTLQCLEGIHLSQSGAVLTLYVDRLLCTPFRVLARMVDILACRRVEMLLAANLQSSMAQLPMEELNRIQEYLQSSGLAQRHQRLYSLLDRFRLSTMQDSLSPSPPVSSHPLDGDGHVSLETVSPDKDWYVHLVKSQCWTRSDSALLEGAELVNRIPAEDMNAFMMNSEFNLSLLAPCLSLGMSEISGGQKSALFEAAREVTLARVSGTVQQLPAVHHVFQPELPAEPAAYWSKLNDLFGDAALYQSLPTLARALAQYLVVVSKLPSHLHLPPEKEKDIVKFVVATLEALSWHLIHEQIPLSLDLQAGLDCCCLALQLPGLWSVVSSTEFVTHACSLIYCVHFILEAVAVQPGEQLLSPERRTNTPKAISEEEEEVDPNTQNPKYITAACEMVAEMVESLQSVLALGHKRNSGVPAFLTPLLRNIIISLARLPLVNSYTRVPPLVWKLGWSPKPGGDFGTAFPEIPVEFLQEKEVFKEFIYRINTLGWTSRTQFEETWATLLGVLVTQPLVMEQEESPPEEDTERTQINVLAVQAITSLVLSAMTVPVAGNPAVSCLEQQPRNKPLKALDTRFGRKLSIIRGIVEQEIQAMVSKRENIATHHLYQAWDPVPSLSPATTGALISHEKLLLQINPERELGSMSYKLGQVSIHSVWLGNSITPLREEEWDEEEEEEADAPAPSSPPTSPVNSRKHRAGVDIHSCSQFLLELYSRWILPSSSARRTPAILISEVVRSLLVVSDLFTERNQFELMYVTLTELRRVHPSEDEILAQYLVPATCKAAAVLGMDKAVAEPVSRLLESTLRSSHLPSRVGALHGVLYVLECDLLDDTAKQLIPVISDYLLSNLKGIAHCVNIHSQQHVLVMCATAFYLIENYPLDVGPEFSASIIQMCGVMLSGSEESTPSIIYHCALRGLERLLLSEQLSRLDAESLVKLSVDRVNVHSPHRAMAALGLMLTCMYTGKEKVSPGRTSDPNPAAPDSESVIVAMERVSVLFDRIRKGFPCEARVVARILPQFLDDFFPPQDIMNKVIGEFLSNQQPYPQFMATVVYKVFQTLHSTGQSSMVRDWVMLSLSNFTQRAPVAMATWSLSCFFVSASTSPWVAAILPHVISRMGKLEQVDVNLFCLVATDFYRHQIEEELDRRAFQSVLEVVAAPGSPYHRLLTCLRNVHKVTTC

Row | SMILES | inhibition [1] | score [2] | rescue above control [3] | cytochrome c release ratio [4] | inhibition of aggregation [5] | glutamate uptake change [6] | inclusion score [7] | aggregation suppression score [8] | normalised LDH release [9] | aggregation ratio [10] | luciferase signal [11]
1 | CNC(C)Cc1ccc2c(c1)OCO2 (centres undefined) | -3.07% | 0.95 | -0.64 | 0.84 | 0.68% | -3.54% | 2 | 1.38 | – | – | –
2 | COc1ccc2c3c1O[C@H]1[C@@H](O)C=CC4[C@@H](C2)N(C)CC[C@@]341 (some centres undefined) | -19% | 1.17 | 2.82 | 0.92 | 61.9% | -22% | 2 | 1.22 | – | – | –
3 | CN1CC[C@]23c4c5ccc(O)c4O[C@H]2C(=O)CCC3[C@H]1C5 (some centres undefined) | 7.55% | 1.13 | -11.3 | 1.11 | -0.68% | 20.7% | 2 | 1.27 | – | – | –
4 | CCCCCc1cc(O)c2c(c1)OC(C)(C)C1CC=C(C)CC21 (centres undefined) | 13.2% | -0.66 | -4.34 | 1.71 | 42.9% | -49.9% | – | 0.105 | 0.999 | – | –
5 | CCOC(=O)C1C(OC(=O)c2ccccc2)CC2CCC1N2C (centres undefined) | 4.42% | 1.01 | -8 | 0.89 | 44.2% | -24.3% | 2 | 1.45 | – | – | –
6 | C[C@@]1(C(=O)O)CC[C@]2(C)CC[C@]3(C)C4=CC=C5C=C(O)C(=O)C=C5[C@]4(C)CC[C@@]3(C)[C@@H]2C1 | – | 1.77 | – | 3.7 | 11.8% | -13.4% | – | 1.23 | 0.996 | 0.487 | –
7 | CN1C2CCC1C(C(=O)O)C(OC(=O)c1ccccc1)C2 (centres undefined) | -11.5% | 0.85 | -9.16 | 1.03 | 41.5% | -21% | 2 | 1.17 | – | – | –
8 | COc1cc(CCN)cc(OC)c1OC | 8.49% | 1.47 | -5.41 | 0.91 | 22.4% | -3.12% | 2 | 1.23 | – | – | –
9 | O=C1Nc2ccc(Cl)cc2C(c2ccccc2)=NC1O (centres undefined) | -2.46% | 1.01 | -7.17 | 1.14 | 32% | 0.27% | – | 0.898 | – | – | –
10 | COC(=O)C1C(OC(=O)c2ccccc2)CC2CCC1N2C (centres undefined) | -2.13% | 1.1 | -9 | 0.85 | 32% | -26.1% | 2 | 1.26 | – | – | –
11 | CN1[C@H]2C[C@H](OC(=O)[C@H](CO)c3ccccc3)C[C@@H]1[C@@H](O)C2 | – | – | – | – | – | – | – | – | – | – | 56 AU (inactive)
